Screening results (PubChem BioAssay)
Hits are enriched below; roughly 3.2% of the tested compounds scored in any of these assays.
NTR1 agonist – agonists of human NTR1, primary screen, imaging, U2OS cells, beta-arrestin-GFP, high content; Neurotensin receptor type 1 (Homo sapiens), P30989; NTR1-U2OS beta-arrestin-GFP spot imaging, agonist mode; activation, % at 20 µM; actives 0.17% (n = 330,000);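 active means activation at or above 40% of the spot to cytoplasm intensity ratio, with at least 20 cells analyzed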
Target sequence (P30989 whole entry, looked up): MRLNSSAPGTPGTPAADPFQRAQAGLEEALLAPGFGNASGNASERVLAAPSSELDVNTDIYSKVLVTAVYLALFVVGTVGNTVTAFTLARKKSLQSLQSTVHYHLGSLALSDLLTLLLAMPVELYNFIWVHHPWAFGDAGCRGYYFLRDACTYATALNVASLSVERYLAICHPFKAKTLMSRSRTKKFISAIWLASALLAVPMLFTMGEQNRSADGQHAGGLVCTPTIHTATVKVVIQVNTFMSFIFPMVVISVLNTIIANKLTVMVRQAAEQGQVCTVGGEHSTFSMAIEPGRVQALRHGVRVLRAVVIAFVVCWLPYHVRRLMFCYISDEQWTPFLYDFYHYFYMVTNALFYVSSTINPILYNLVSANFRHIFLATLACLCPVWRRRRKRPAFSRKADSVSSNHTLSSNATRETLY
A3G deaminase – APOBEC3G DNA deaminase inhibitors, primary screen, biochemical, fluorescence, single-stranded DNA substrate, uHTS; DNA dC->dU-editing enzyme APOBEC-3G (Homo sapiens), Q9HC16; recombinant A3G, ssDNA deamination FAM/TAMRA fluorescence; AID 493012, 2011; actives 0.28% (n = 330,000); inhibition, % at 20 µM;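 active means inhibition of at least 40% at 20 µM, with no more than 30% in the related APOBEC3A deaminase screen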
AHR act – AHR activators, primary screen, cell-based, luminescence, luciferase reporter, human; AHR-responsive luciferase reporter cells; activation, % at 5 µM; Aryl hydrocarbon receptor (Homo sapiens), P35869; actives 2.5% (n = 320,000); in the data active means activation above about 47%
A3A deaminase – APOBEC3A ssDNA deaminase inhibitors, primary screen, selectivity assay for APOBEC3G inhibitor project, biochemical, FAM/TAMRA oligo cleavage fluorescence; recombinant A3A, FAM/TAMRA ssDNA deamination fluorescence; actives 0.41% (n = 330,000); inhibition, % at 20 µM; DNA dC->dU-editing enzyme APOBEC-3A (Homo sapiens), P31941;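 active means at least 40% inhibition at 20 µM here, with at most 30% in a related deaminase screen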
Target sequence (P31941 whole entry, looked up): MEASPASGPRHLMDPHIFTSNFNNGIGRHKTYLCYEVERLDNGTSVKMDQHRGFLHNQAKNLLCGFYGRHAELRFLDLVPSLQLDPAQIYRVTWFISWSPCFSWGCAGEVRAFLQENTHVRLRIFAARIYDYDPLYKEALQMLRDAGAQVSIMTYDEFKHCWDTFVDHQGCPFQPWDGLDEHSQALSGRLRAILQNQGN
AHR act confirm – AHR activators, confirmation, cell-based, luminescence, luciferase reporter, human; shares compounds with AHR act; human cells, AHR-responsive luciferase reporter; activation, % at 9 µM; actives 87% (n = 2,300); AID 2845, 2010; in the data active means activation above about 49%;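 further: HepG2 hepatoma cells carrying a DRE-driven firefly luciferase reporter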
PXR act counter – human PXR activators, counter-screen for AHR activator project, cell-based, luciferase luminescence; shares compounds with AHR act; cell-based PXR reporter; activation, % at 11.6 µM; actives 88% (n = 2,300); in the data active means activation above about 11%;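 further: human hepatoma DPX-2 cells expressing full-length human PXR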
A number is an active result; – = inactive; · = no result shown.

SMILES	NTR1 agonist	A3G deaminase	AHR act	A3A deaminase	AHR act confirm	PXR act counter
Cc1c(/C=N\NC(=O)C2COc3ccc(C(C)(C)C)cc3O2)c2ccccc2n1C (configuration not stated)	–	–	79	–	–	66
Cc1cc(NCCCn2ccnc2)n2c(nc3ccccc32)c1C#N	–	–	103.7	–	79.5	16.2
N#Cc1c(SCC(N)=O)nsc1SCc1ccc(Cl)cc1	–	–	80.1	–	84.2	36.4
COc1ccc2[nH]c(=O)c(-c3noc(-c4ccccc4)n3)cc2c1	–	–	–	–	·	·
Cc1[nH]n(C(N)=S)c(=O)c1N=Nc1cccc(C(F)(F)F)c1	–	–	143.3	–	73.7	21.3
Cc1ccc(NS(=O)(=O)c2c(C)[nH]c(C)c2C(=O)N2CCCCC2)c(Br)c1	–	–	–	–	·	·
C#CCn1c2ccccc2c2nc3ccccc3nc21	–	–	88.3	–	191.2	49.2
Cc1ccccc1/C=C1\Oc2ccccc2C1=O	–	–	98.8	–	92.3	98.0
Cc1cccc(-c2sc(Nc3ccccc3)n[n+]2-c2ccccc2)c1	–	–	107.9	–	49.8	132.5
Fc1ccc(-c2csc(NC(=S)Nc3ccccc3)n2)cc1	–	–	84	–	79	32
Cc1ccc([N+](=O)[O-])cc1N=Nc1c(C)[nH]n(C(N)=S)c1=O	–	–	–	–	·	·
COc1ccc(-c2nc3ccccc3s2)cc1O	–	–	82	–	76	11
CC(C)(CC(=O)O)CC(=O)NNc1ncccc1C#N	–	–	–	–	·	·
COc1ccc(C(=O)/C=C/c2cn(CC(O)CN3CCN(C)CC3)c3ccccc23)cc1OC (configuration not stated)	–	–	–	–	·	·
Cc1cccc(C(=O)Nc2ccnc(-c3ccncc3)n2)c1	–	–	98.7	–	47.7	–
Cc1nc2c(-c3ccccc3)c(C)nn2c(SCC(N)=O)c1Cc1ccccc1	–	–	–	–	·	·
Cc1ccc(C(C2=C(O)CC(C)(C)CC2=O)C2C(=O)CC(C)(C)CC2=O)s1 (configuration not stated)	–	–	–	–	·	·
COC(=O)C1=C(C)NC(C)=C(C(=O)OC)C1c1ccccc1[N+](=O)[O-]	–	–	106.0	–	–	·
CN(C)c1ccc(NC(=S)NC23CC4CC(CC(C4)C2)C3)cc1	–	–	–	–	·	·
CC(=O)Nc1cccc(-c2csc(Nc3ccc(Cl)cn3)n2)c1	–	–	–	–	·	·
O=C(Nc1ccnc(-c2cccnc2)n1)c1cccc(Cl)c1Cl	–	–	–	–	·	·
CCOc1ccccc1Nc1nc(-c2cccnc2)cs1	–	–	·	–	·	·
Cn1ncc(C(=O)Nc2ccc(OC(F)(F)F)cc2)c1-n1cccc1	–	–	80.4	–	99.6	30.4
S=c1[nH]c2ccccc2n1CCOc1ccccc1	–	–	96.2	–	101.6	77.4
CCOC(=O)c1cc(-c2ccc(OC)cc2OC)nn1-c1ccc(C(=O)O)cc1	–	–	–	–	·	·
SMILES	NTR1 agonist	A3G deaminase	AHR act	A3A deaminase	AHR act confirm	PXR act counter
COc1ccc(CN(C)CC(=O)Nc2cccc(S(=O)(=O)N(C)c3ccccc3)c2)c(OC)c1	–	–	–	–	·	·
CC(C)CSC1=NSC2=NC(=O)/C(=C\c3coc4ccccc4c3=O)C(=N)N12	–	–	80.9	–	–	18.1
Oc1ccccc1-c1cc(-c2ccccc2Cl)[nH]n1	–	–	96.0	–	114.9	18.5
C[C@H](CO)N1C[C@H](C)[C@@H](CN(C)S(=O)(=O)c2ccc(F)cc2)Oc2ccc(NS(=O)(=O)c3ccc(F)cc3)cc2C1=O	–	–	–	–	·	·
Cc1ccc(S(=O)(=O)Nc2ccc3c(c2)C(=O)NC3=O)cc1[N+](=O)[O-]	–	–	–	–	·	·
Cc1cccc2sc(N3CCN(C(=O)C4COc5ccccc5O4)CC3)nc12 (configuration not stated)	–	–	–	–	·	·
O=C(Nc1ccc(F)cc1)c1oc2ccccc2c1NC(=O)C1CCCC1	–	–	91	–	136	36
Cc1ccc(C)c(NC(=S)c2ccccn2)c1	–	–	118	–	106	26
CCOc1ccccc1NC(=O)c1ccc2nc[nH]c2c1	–	–	–	–	·	·
COC(=O)c1ccc(C(NC(=O)c2cccnc2)NC(=O)c2cccnc2)cc1	–	–	–	–	·	·
Cc1c(C(=O)N2CCCCC2)oc2ccccc12	–	–	–	–	·	·
Cc1cc(C)cc(N=Cc2[nH]c3ccc(Br)c(Cl)c3c2O)c1	·	·	–	·	·	·
CCCCCCC(=O)N(O)C1CC(=O)N(c2ccc(C)cc2)C1=O (configuration not stated)	–	–	–	–	·	·
Cc1cc(C)n2nc(-c3sccc3-n3cccc3)cc2n1	–	–	93.2	–	55.0	60.9
Cc1cc(C)c2[nH]c(O)c(N=Nc3ccc(C(=O)O)cc3)c2c1	–	–	–	–	·	·
Cc1cccc2sc(NNC(=O)C3COc4ccccc4O3)nc12 (configuration not stated)	–	–	95	–	–	20
CCCCOc1ccccc1NC(=O)c1ccc(=O)[nH]c1	–	–	–	–	·	·
COc1cccc(-n2c(SCC(=O)Nc3cc(C)on3)nc3c([nH]c4ccccc43)c2=O)c1	–	–	103	–	103	63
Cc1ccc(C)c(Nc2nc(-c3cccnc3)cs2)c1	–	–	82	–	90	26
O=C(O)C(CO)(c1ccccc1)c1ccccc1	–	–	–	–	·	·
Cc1ccc2c(c1)c1c3n2CCN(C(=O)CCl)C3CCC1 (configuration not stated)	–	–	113	–	98	17
Cc1[nH]n(C(N)=S)c(=O)c1N=Nc1ccc(Br)cc1	–	–	107.9	–	134.5	39.5
CCn1ncc(-c2cc(C(=O)O)no2)c1C	–	–	80	–	–	–
O=C(Nc1nccs1)c1sc2cc(Cl)ccc2c1Cl	–	–	80	–	110	18
CCn1c2ccccc2c2cc(NC(=O)c3ccccc3-c3ccccc3C(=O)O)ccc21	–	–	–	–	·	·
SMILES	NTR1 agonist	A3G deaminase	AHR act	A3A deaminase	AHR act confirm	PXR act counter
CCOc1ccc(CC(=O)Nc2c3c(nn2C(C)(C)C)CS(=O)(=O)C3)cc1	–	–	–	–	·	·
Cn1c(/C=N/Nc2nc3ccccc3[nH]2)nc2ccccc21	–	–	87.8	–	60.3	–
COc1ccc(/C=C2\CC/C(=C\c3ccc(OC)c(OC)c3)C2=O)cc1OC	–	–	–	–	·	·
CC(=O)Nc1cccc(-c2csc(Nc3ccccn3)n2)c1	–	–	85	–	74	–
O=C(NCC1OCCCN1S(=O)(=O)c1cc(F)ccc1F)C(=O)NC1CCCCC1 (configuration not stated)	–	–	–	–	·	·
COc1cc(F)cc(-c2ccc3c(c2)c(-c2cccs2)c(-c2cc(OC)cc(OC)c2)n3C)c1	–	–	–	–	·	·
